This is part of a sample that, as a whole, favours compounds with a hit. Of some 79,000 tested, about 15% had one in any assay. A number with no mark means an inactive call. Cut-off read from the data, not from the text of the source: active = growth inhibition above about 70%; inactive = the rest.
Experiment: NCI Yeast Anticancer Drug Screen. Data for the cln2 rad14 strain (AID 165);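 note: 0% = growth equal to vehicle treated cultures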
Details: S. cerevisiae cln2 rad14 strain, at 50.0 µM, stronger effect = higher value
Method in brief: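 Strain: cln2 rad14 yeast, altered in cell cycle control and DNA damage repair. Read-out: growth inhibition vs vehicle.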
In the case of `CC(C)(N=NC(C)(C)C(=O)NCCO)C(=O)NCCO`, the growth inhibition was 19.7%. Molecule `COc1ccc(OC)c(/C=C/c2ccc(NC(=O)C(Cl)(Cl)Cl)cc2)c1` has a growth inhibition of -36.3%. In the case of `NC1=C(O)C(=O)C(c2ccccc2)O1` (centres undefined), the growth inhibition was -24.2%. Molecule `O=C(O)C(=O)Cc1ccccc1` has a growth inhibition of 19.9%. For `Br/C=C\Br`, the growth inhibition was 28.6%. `COc1ccc2c(c1O)-c1c(OC)c(OC)cc3c1[C@H](C2)[N+](C)(C)CC3` showed a growth inhibition of 1.65%. For `Cc1ccccc1N(C(=O)C(=O)O)c1ccccc1C`, the growth inhibition was 7.95%. For `CC(C)(C)NC(=O)NCc1ccccc1Cl`, the growth inhibition was -52.5%. Molecule `c1csc(-c2nccc3ccccc23)c1` has a growth inhibition of 2.2%. With `CC(/C=N\NC(=S)SCc1ccccc1)=N/N=C(N)N` the growth inhibition was -3.7%. Work on `O=C(O)COc1cc(-c2ccccc2)nc2ccc(F)cc12` yielded a growth inhibition of 7.25%. Work on `C/C(=C/C(C)O)c1ccccc1` (centres undefined) yielded a growth inhibition of 4.9%. With `CC1(C)N=C(N)N=C(N)N1CCCCc1ccccc1` the growth inhibition was -25.4%. `ClCCCCCCCCCCl` gave a growth inhibition of -9%. Molecule `COc1cccc(/C=N/N(C)c2c([N+](=O)[O-])cc(C(F)(F)F)cc2[N+](=O)[O-])c1O` has a growth inhibition of 14.1%. With `NC(CCCOS(=O)(=O)O)Cc1ccc2ccccc2c1` (centres undefined) the growth inhibition was 10.2%. `O=C(NNC(=O)c1ccc(Cl)cc1Cl)c1ccccc1` showed a growth inhibition of -9.9%. Work on `O=C(OCC1OC(OCc2ccccc2)C(OC(=O)c2ccccc2)C1OC(=O)c1ccccc1)c1ccccc1` (centres undefined) yielded a growth inhibition of -3%. `CN(CC#N)CC#N` showed a growth inhibition of -1.6%.
